Experimental data taken from PubChem BioAssay AID1508600 (Functional Genomics Laboratory (NCATS/FGL), 2020).
Screen size: about 53,000 sequences; about 3,700 (7%) were called active.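 The calls were made as follows: active = gene knockdowns whose robust z-score for IL-1 alpha signal is at least 2 or at most -2, so actives lie on both sides; inactive = the rest.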 Only a selection was taken, and actives are over-represented in it overall.

Test: Components of the Cytosolic LPS Sensing Pathway: Gene Identification via Genome-wide siRNA Screen;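 also: robust z of the log signal after scaling to non-targeting control siRNA wells of the plate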
Conditions: RAW264.7 macrophages, IL-1a HTRF, actives lie on both sides, screened at 100 nM (by protocol), cells primed 5 h with Pam3CSK4 first
Method in brief: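 RAW264.7; siRNA 100 nM final, RNAiMAX, 48h 37 degrees C; Pam3CSK4 5 h; LipidA + TransIT-TKO 24 h; IL-1a HTRF; CellTiter-Glo viability; robust z vs negative-control median.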
In the case of GCUACUCAGUCAUUGAGCCTT against Tatdn2, the z-score is reported as -1.85 (inactive).
In the case of GGAUUGUGGGUUUAUAUAATT against Olfr835, the z-score is reported as 0.274 (inactive).
With GGAGGUGAAGCUUCGAAUGTT against Slc25a10 the z-score was 0.052 (inactive).
For GGAGGAUUAUUACAGAAGGTT against Lhx9, the z-score was 1.57 (inactive).
For CCUACUGGAAAAGAUAAUUTT against Stfa1, the z-score was 1.82 (inactive).
With GCUAUUGGGUAAUUUGCUUTT against Slco4a1 the z-score was 0.436 (inactive).
In the case of GGACCUUGAGAAAGUAGUCTT against Ms4a10, the z-score is reported as 0.651 (inactive).
For GGAGUGUGUAAAGACAUAATT against Rnase2a, the z-score was -0.685 (inactive).
With GGGCAAUUAUCUUUGUUAUTT against Olfr589 the z-score was -0.0712 (inactive).
In the case of GAUCAACCUGAGCUCCAGUTT against Olfr25, the z-score is reported as 2 (active).
In the case of GGAAGAAAUGGACCAGCUGTT against Hgh1, the z-score is reported as -0.416 (inactive).
In the case of GGAUUGUCAGAAAUCCUGATT against Adat2, the z-score is reported as -1.22 (inactive).
In the case of GGGAUAUGUGACUAUGUUATT against Slc5a7, the z-score is reported as -0.138 (inactive).
With GGAUAACAGAGAUUUCUCCTT against Il15ra the z-score was 0.0534 (inactive).
With GGAGAAGAAAAAGAUUAUCTT against Atp6v1d the z-score was 1.07 (inactive).
With GGUUCAGACACCACUUCAGTT against Bgn the z-score was 2.56 (active).
In the case of GGAGCUCUAAAAUUGACUUTT against Zfp92, the z-score is reported as 1.17 (inactive).
For GCUGACCAUUUUGAUGCCCTT against Adi1, the z-score was -0.0381 (inactive).
In the case of GGGAAUUUCGGCUGUUUUATT against Cts8, the z-score is reported as 1.85 (inactive).
With GCAGCAAUACAUCCUUCAUTT against Cdh1 the z-score was 1.12 (inactive).
With CCAGUUGACAGGUUUGAUCTT against Habp4 the z-score was -0.255 (inactive).
For CGGUCCUGAAUGAUCCUACTT against Gp2, the z-score was 0.969 (inactive).
In the case of GGUCCUGAUGUUGAAGGCATT against Rinl, the z-score is reported as 0.647 (inactive).
For GCUGAUCAAAUUGGCCUGUTT against Olfr984, the z-score was -0.703 (inactive).
With GCUUUGACUGGAAUGACGGTT against Pex7 the z-score was -2.2 (active).
With “GGACUCUGAAGAGGAAAAGTT against Pds5b” the z-score was -0.266 (inactive).
In the case of GGCUGUUCGGGUGACUAUUTT against Il17re, the z-score is reported as -2.83 (active).
With CCAGUUCUUAACAUUGUGUTT against Syap1 the z-score was -1.13 (inactive).
For GCUACUGCAUUCUCUAUCATT against Actl9, the z-score was 1.94 (inactive).
For “CCCGUGCUUCAAAUAGAGATT against Cavin3”, the z-score was 0.789 (inactive).
With GGUGUGUUUGCUAUUUCCATT against Olfr259 the z-score was 0.4 (inactive).
For “GGAGAUUGACAUUAGCAACTT against Rps6ka2”, the z-score was 3.02 (active).
For GCUCAGGCAAGACUCAUUGTT against Trim45, the z-score was -0.57 (inactive).
In the case of GCGGCUUUACAAGGAUGACTT against Elob, the z-score is reported as 2 (active).
In the case of GGCCUUGUAUAAAACACAUTT against Pah, the z-score is reported as 0.293 (inactive).
For GGCUCAACCAAGAAAGGCUTT against 4930591A17Rik, the z-score was -1.28 (inactive).
In the case of GGUCCCAUAUACCAGAUCUTT against Slc3a1, the z-score is reported as 1.63 (inactive).
With UACUUAGGCCCUUGAGCAUTT against Timm10 the z-score was 0.725 (inactive).
For GGUGUGUAUGGUGCUAGGATT against Olfr1507, the z-score was -2.43 (active).
For GGUAAUGGGACUUGGUAGGTT against Olfr1338, the z-score was -0.056 (inactive).
For GGAUAACUCUUUCAAAGACTT against Lrit2, the z-score was 0.768 (inactive).
In the case of GGGUCUAGAGUGCAUCUUCTT against Krt78, the z-score is reported as 0.418 (inactive).
In the case of CCAGAAAAAAGAUUGUACATT against Hesx1, the z-score is reported as -0.43 (inactive).
In the case of GGGAGAGAGAAAAAGAAAATT against Park7, the z-score is reported as 0.94 (inactive).
In the case of GCACUAGCAGGAUUCAUUGTT against Gabrb2, the z-score is reported as -1.25 (inactive).
With CCUCAUUGUGUCGUCUUACTT against Zer1 the z-score was -0.421 (inactive).
With GGGCAAUUAGUAAAGGCUATT against Eif2s3x the z-score was 2.02 (active).
With GGGAAAGCACUCCAACACATT against Frem1 the z-score was -2.12 (active).
For CCUCCUGUACGAACACGCATT against Sars2, the z-score was -0.118 (inactive).
With GCCAGUUUCCAGUCCUUGUTT against Dppa5a the z-score was -0.2 (inactive).
In the case of CCAAUUGGAAUCCCAUUUUTT against Cd47, the z-score is reported as -0.273 (inactive).
For GGAACAAAUGUUCGAAAUGTT against Eif4a2, the z-score was -0.0347 (inactive).
For GGUUUGAAUCAAAUUGUACTT against Hyou1, the z-score was -1.12 (inactive).
In the case of GGAUAUUGAUGUUUCAAGUTT against Neo1, the z-score is reported as -0.241 (inactive).
For GGUGAACUGUAAUGGCUUCTT against Smyd2, the z-score was -0.209 (inactive).
With GAUACAGACCUUGCUCUUCTT against Olfr714 the z-score was -0.421 (inactive).
In the case of GCUUUUGCCCGAUGGAUUUTT against Plpp3, the z-score is reported as 0.136 (inactive).
In the case of GGUGUCUUUCUUCACUCUUTT against Olfr862, the z-score is reported as 0.225 (inactive).
In the case of GGCAGAGGAAAUCAUGAAGTT against Clpp, the z-score is reported as -1.05 (inactive).
For CGAAGUUACGAGCAUCCACTT against Crhr2, the z-score was 3.81 (active).
For GUCACAGUACCCAAAAUGUTT against Olfr979, the z-score was -2.42 (active).
With GGCCAUUGUUGAAAUGUACTT against Myh14 the z-score was 0.175 (inactive).
For GGCCAUUGAGCUCAACCCUTT against Sgta, the z-score was -1.88 (inactive).
For GCCACGUAGACUGAUAUAGTT against Irf5, the z-score was -1.16 (inactive).
For GGAAAUGAAGCUCAUGGAATT against Dcdc5, the z-score was -1.44 (inactive).
With GGGAUCUGGAUUUAAUUUGTT against Arf5 the z-score was 0.523 (inactive).
In the case of GCAUUUUCUAGAUGGAAGCTT against Hao1, the z-score is reported as 0.748 (inactive).
With GGUCAAAGAUGCUAUAAAATT against Olfr993 the z-score was -0.843 (inactive).
For GGACAGCUCUCAGAAUUCUTT against Ctse, the z-score was -1.13 (inactive).
In the case of GGAAGAGGUUAGCAAGCAUTT against Iws1, the z-score is reported as 2.27 (active).
With “GGGCAUUGGCAAGAAAAAGTT against Ahdc1” the z-score was -0.543 (inactive).
In the case of GGGUUGAUUUGGUGUUUUATT against Usp46, the z-score is reported as 0.673 (inactive).
In the case of GCCUUGAUCCUACUGUAACTT against Amigo3, the z-score is reported as 2.12 (active).
For GCCUAUCGUCCAGAUUAUCTT against Senp1, the z-score was 0.919 (inactive).
With GGACGUGACCAUGAUGUCUTT against Oacyl the z-score was -3.46 (active).
For GGAGACAUAUGAGACUCUGTT against Fcer1g, the z-score was 0.156 (inactive).
In the case of GCUGAAUACAACGUGAGAUTT against Tdh, the z-score is reported as -4.05 (active).
For GGACAGUAAUAUGAUGAGCTT against Lzts1, the z-score was -0.943 (inactive).
For GGUCUACUGACUCAAAGUCTT against Mrps33, the z-score was 2.2 (active).
With GCCUCAAAAUGGCGGAACUTT against Casp8 the z-score was -0.249 (inactive).
For GGCUCUCAGUGCCAUCAUUTT against Stk40, the z-score was -0.858 (inactive).
In the case of GGGUGAUAGCAAGACACAGTT against Olfr720, the z-score is reported as 1.06 (inactive).
With GGCAAUGAGACAAUUGUCATT against Cpe the z-score was -0.638 (inactive).
For “GCUUAUAAUGCCAUUACUUTT against Rad21”, the z-score was -0.548 (inactive).
For GCUACAAUUGGCCUUAUCUTT against Stpg2, the z-score was -3.03 (active).
In the case of GCGAGUUCGGAAGAAGUAUTT against Ddx41, the z-score is reported as -0.198 (inactive).
For GGAUAUGUCAGCAUAUGUGTT against Yeats4, the z-score was -0.583 (inactive).
In the case of CCUAAAUUAGUAGGACGGUTT against Cdkn1a, the z-score is reported as 0.675 (inactive).
In the case of GGACUCGUUCCACUAUCAUTT against Naa20, the z-score is reported as 0.33 (inactive).
In the case of GGCAGAACCCACUGAGAAATT against Pakap, the z-score is reported as -0.349 (inactive).
In the case of CCUGGUAAUCACAAUUUCGTT against Tor1b, the z-score is reported as -0.655 (inactive).
For GGAAGGUUUCGCUUUGAAUTT against Tarm1, the z-score was -0.469 (inactive).
For GGCAGACAACGUGUCACCUTT against Aldh1a3, the z-score was -0.883 (inactive).
With GCUCCAGAUGUUCAGAGCUTT against Fbxo9 the z-score was -2.43 (active).
For GGCUUACGUGGUGUGCACUTT against Galr1, the z-score was 0.345 (inactive).
In the case of GGAGAAAGGAUUAUAGAUGTT against Klk7, the z-score is reported as 0.202 (inactive).
In the case of GCUUAUGCCAGUCUGUCAUTT against Hax1, the z-score is reported as -0.206 (inactive).
For GGCCAAGACACCCUUGUUUTT against Zfp524, the z-score was -0.376 (inactive).
With GGACUUUGUGGAGAAUGUCTT against Cyp1a2 the z-score was -0.876 (inactive).
For GGCAGAAUAUACUUGCCCUTT against Uevld, the z-score was -0.156 (inactive).
For CCCACCUAGGUUCAUCCCATT against Fat1, the z-score was -1.4 (inactive).
With GGUUCGUCGCCUUUUAGGGTT against Alx4 the z-score was 3.74 (active).
With GGACUUCAGUGAGGAUCAATT against Scg5 the z-score was 0.866 (inactive).
With GGCACCCUCAAGAAAGCGUTT against Nol6 the z-score was -1.34 (inactive).
For GGAGAUGCUGUUCUUUCCGTT against Casc3, the z-score was -1.18 (inactive).
In the case of GCCAAUUUUGAACCACUACTT against Itga8, the z-score is reported as -0.56 (inactive).
With GCCCUAUUCCCAACUAUUCTT against Nefl the z-score was -0.481 (inactive).
With GCCGUCAGAUGACAACUAGTT against Lta the z-score was 0.481 (inactive).
